# Experimental data taken from PubChem BioAssay.
# Several values for one entry are separate records, joined by “and”; a condition that tells them apart may be missing. Equal entries are not always repeated. Activity calls are given as the source filed them.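 The calls were made as follows, unless noted: active = inhibition at or above 50% relative to wild type and mutant plate controls; inactive = inhibition below 50%.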
# Tests used:
# [1] = inhibitors of TNFa-induced NFkB p65 translocation, primary screen, imaging, HUVEC, MLSMR starter and 10KST1 sets (AID 438;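 active = inhibition above 20% together with a positive visual image hit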;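 also: compound added about 3h40 before a 20 min TNFalpha stimulation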;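 as to inhibition: signal is the nuclear over cytoplasmic p65 intensity ratio per well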); conditions: HUVEC TNFa-induced p65 nuclear translocation; cell count: measured here: nuclei count (cytotoxicity indicator), at 2.08 µM; inhibition: at 2 µM, stronger effect = higher value, 0% TNFa-plus-vehicle, 100% no-TNFa wells
# [2] = inhibitors of mutant huntingtin aggregation, primary screen, imaging, exon1htt(103Q)mCFP cells, high-content imaging (AID 483;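 active = visual image review flags a hit and inhibition of aggregation exceeds 20%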;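 also: compound exposure lasted 3 days before fixation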;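 as to nuclei count: percent of the per-plate median nuclei count of sample wells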); conditions: exon1htt(103Q)mCFP cell line, aggregate imaging, at 2 µM; inhibition of aggregation: stronger effect = higher value; nuclei count: measured here: cell count, toxicity
# [3] = inhibitors of E-selectin induction by TNFa, primary screen, imaging, HUVEC, immunofluorescence, MLSMR starter and 10KST1 sets (AID 487;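 active = visually confirmed hit in the image check and inhibition above 20%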;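 as to inhibition: signal is fraction of cell area covered by stained E-selectin grains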;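 as to nuclei count: 100% = median nuclei count of all wells on the same plate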); conditions: HUVEC TNFalpha-induced E-selectin immunofluorescence imaging, at 2 µM; inhibition: stronger effect = higher value; nuclei count: measured here: cell number, toxicity
# [4] = DUSP6 inhibitors restoring Erk phosphorylation by chemical complementation, primary imaging in DUSP6-transfected HeLa (AID 609;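 active = compounds giving at least 50% inhibition in the cell-based MKP-3 phosphatase rescue imaging test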;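 as to inhibition: phospho-Erk level distribution per well compared with pooled transfected vehicle control wells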); conditions: HeLa MKP-3 transfected, phospho-Erk imaging KS statistic, at 10 µM, cells stimulated with TPA for 15 min
# [5] = target: Dual specificity protein phosphatase 6 (Homo sapiens) (UniProt Q16828); experiment: as above; conditions: HeLa MKP-3 transfected, phospho-Erk imaging KS statistic; at 10 µM; stronger effect = higher value; cells stimulated with TPA for 15 min
# Chain of Dual specificity protein phosphatase 6 (Homo sapiens) (Q16828 whole entry, looked up): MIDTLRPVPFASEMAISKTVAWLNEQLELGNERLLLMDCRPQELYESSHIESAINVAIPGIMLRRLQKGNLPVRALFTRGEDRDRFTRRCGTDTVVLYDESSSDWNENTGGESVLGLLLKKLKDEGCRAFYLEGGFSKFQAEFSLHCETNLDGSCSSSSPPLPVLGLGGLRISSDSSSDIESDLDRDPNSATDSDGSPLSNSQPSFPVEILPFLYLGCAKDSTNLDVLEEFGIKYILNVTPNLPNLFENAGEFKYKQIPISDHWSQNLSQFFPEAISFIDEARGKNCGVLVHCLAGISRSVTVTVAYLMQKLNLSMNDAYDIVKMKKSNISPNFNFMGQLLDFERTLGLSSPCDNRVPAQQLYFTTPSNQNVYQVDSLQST
# [6] = target: Voltage-gated potassium channel subunit beta-2 (Rattus norvegicus) (UniProt P62483); experiment: KvBeta enzyme negative modulators, primary screen, biochemical, NADPH fluorescence (AID 622;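 active = fluorescence slope higher than the sample average by over 3 SD, cut at about -0.22 in these data, passing the limit was not always enough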;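 also: slope of raw intensity against log time taken from 70 to 1610 s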); conditions: recombinant KvBeta, 4-cyanobenzaldehyde reduction, at 10 µM, stronger effect = higher value
# Chain of Voltage-gated potassium channel subunit beta-2 (Rattus norvegicus) (P62483 whole entry, looked up): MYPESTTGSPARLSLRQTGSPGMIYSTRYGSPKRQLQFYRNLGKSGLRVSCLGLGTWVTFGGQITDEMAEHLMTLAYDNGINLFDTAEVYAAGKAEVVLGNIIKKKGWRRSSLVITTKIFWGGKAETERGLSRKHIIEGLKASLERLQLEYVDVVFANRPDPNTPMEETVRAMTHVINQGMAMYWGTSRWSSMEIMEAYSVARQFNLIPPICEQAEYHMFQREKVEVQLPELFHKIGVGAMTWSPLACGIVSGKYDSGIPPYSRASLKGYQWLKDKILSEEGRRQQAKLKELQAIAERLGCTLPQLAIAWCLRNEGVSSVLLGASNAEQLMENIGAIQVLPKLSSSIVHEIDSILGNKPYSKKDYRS
# [7] = target: Voltage-gated potassium channel subunit beta-2 (Rattus norvegicus) (UniProt P62483); experiment: KvBeta positive modulators, primary screen, biochemical, NADPH fluorescence (AID 623;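 active = NADPH fluorescence slope more negative than the mean of all samples by about 3 SD, 99.7% confidence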;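 also: fluorescence intensity change per second fitted from 20 to 320 s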); conditions: Recombinant KvBeta, NADPH fluorescence decrease slope, 10 min; at 10 µM; stronger effect = lower value
# [8] = target: Alpha-2C adrenergic receptor (Homo sapiens) (UniProt P18825); experiment: modulators of alpha2C/GIRK thallium flux, primary screen, cell-based, HEK293 alpha2C/GIRK1/2 (AID 624;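 active = fluorescence slope after compound addition differing from the mean of all screened samples at 99.7% confidence, in either direction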;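 also: slope of fluorescence ratio to pre-addition baseline per second over 15 to 24 s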); conditions: thallium flux BTC fluorescence, at 10 µM, actives lie on both sides
# Chain of Alpha-2C adrenergic receptor (Homo sapiens) (P18825 whole entry, looked up): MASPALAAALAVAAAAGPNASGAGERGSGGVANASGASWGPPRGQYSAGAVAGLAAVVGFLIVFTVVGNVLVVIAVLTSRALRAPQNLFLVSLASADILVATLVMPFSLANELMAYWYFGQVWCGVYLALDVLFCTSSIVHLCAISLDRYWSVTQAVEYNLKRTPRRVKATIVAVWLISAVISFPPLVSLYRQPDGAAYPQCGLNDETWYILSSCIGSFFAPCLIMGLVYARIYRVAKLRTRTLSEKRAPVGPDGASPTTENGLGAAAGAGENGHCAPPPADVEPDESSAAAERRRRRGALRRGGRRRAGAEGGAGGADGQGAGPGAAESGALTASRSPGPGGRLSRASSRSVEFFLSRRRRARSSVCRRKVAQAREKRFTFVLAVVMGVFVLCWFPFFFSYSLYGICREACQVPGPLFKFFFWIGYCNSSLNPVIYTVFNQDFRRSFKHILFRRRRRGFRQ
# [9] = inhibitors of Chlamydomonas gravitaxis, primary screen, whole organism, Chlamydomonas reinhardtii, WT vs cilia-less mutant, absorbance, 96-well (AID 463189); conditions: OD600 absorbance, 2 days, at 10 µM, stronger effect = higher value;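 also: 0% = wild type cc124 cells in DMSO and 100% = ciliumless bld1 mutant cells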
# [10] = inhibitors of Sendai virus-induced IRF3 signaling, primary screen, TLR/RLR signaling modifier project, cell-based, Sendai virus stimulus, luciferase, 10K MLSCN set (AID 602276;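 active = inhibition at or above 50% at 10 µM; inactive = inhibition below 50%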;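 also: firefly luciferase from ISG56 promoter only with Renilla not read in this screen; 0% = Sendai virus plus DMSO and 100% = medium plus DMSO without virus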); conditions: HEK293 RL24 IRF3 luciferase reporter, at 10 µM, stronger effect = higher value
# [11] = inhibitors of poly I:C-induced TLR3 signaling, primary screen, cell-based, poly I:C stimulus, luciferase, 10K MLSCN set (AID 602277;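 active = inhibition of the reporter signal at or above 50%; inactive = inhibition below 50%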); conditions: HEK293-TLR3 RL24 IRF3 luciferase reporter, at 10 µM, stronger effect = higher value
# [12] = target: Muscarinic acetylcholine receptor M4 (Homo sapiens) (UniProt P08173); experiment: compounds altering M4/GIRK thallium flux, either direction, primary screen, M4 allosteric agonist project, cell-based, HEK293 M4/GIRK, BTC-AM (AID 625;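 active = fluorescence slope after compound addition differing from the mean of all tested samples at 99.7% confidence, mostly higher but some lower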;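 also: thallium influx through GIRK channels coupled to M4 in HEK293 cells with BTC-AM dye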); conditions: at 10 µM, actives lie on both sides
# Chain of Muscarinic acetylcholine receptor M4 (Homo sapiens) (P08173 whole entry, looked up): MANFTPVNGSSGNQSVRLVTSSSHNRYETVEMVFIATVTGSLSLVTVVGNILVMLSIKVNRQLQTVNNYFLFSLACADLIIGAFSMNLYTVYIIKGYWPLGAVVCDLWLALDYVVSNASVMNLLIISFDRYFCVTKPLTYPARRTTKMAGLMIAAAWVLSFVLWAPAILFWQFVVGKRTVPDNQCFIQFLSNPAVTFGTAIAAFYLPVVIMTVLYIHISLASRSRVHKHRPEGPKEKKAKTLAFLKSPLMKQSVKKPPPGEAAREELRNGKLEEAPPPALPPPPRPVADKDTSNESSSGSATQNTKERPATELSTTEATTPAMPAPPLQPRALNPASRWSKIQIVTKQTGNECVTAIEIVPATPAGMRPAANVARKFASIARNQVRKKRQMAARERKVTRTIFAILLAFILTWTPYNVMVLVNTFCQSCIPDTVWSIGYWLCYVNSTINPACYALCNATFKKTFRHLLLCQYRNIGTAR
# [13] = inhibitors of larval lipid processing in zebrafish, primary screen, whole organism, PED6 fluorescence, gall bladder and intestine (AID 686;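 active = a full or partial loss of lipid-probe fluorescence in the fish gall bladder, intestine or both, judged by eye; inactive = no fluorescence loss, or compound toxic to the fish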;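 also: larvae 5 to 7 days old with five fish per well; signal comes from phospholipase A2 cleavage of quenched PED6 carried via bile; overnight exposure to compound and PED6 before scoring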); conditions: Zebrafish larvae PED6 lipid processing, fluorescence scoring; screened at 20 µM (by protocol)
# [14] = measured here: cell density z-score
# [15] = measured here: nuclear c-Myc green intensity z-score
# [16] = measured here: nuclear pErk red intensity z-score, stronger effect = higher value
Structure (SMILES),cell count [1],inhibition [1],inhibition of aggregation [2],nuclei count [2],inhibition [3],nuclei count [3],"z-score [4, 14]","z-score [4, 15]","z-score [4, 16]",inhibition [5],fluorescence slope [6],NADPH fluorescence slope [7],slope [8],inhibition [9],inhibition [10],inhibition [11],fluorescence slope [12],outcome [13]
Cc1c(C)c2cc(Cl)c(O)c(CN3CCCCC3)c2oc1=O,393,1.3% (inactive),-11.8% (inactive),100%,-14.6% (inactive),124%,0.378,-1.22,-0.936,5.26% (inactive),-0.198 (inactive),-2.2e-05 (inactive),0.00419 (inactive),20.3% (inactive),4.19% (inactive),6.59% (inactive),–,–
CCOc1ccc(C2/C(=C(/O)c3ccc(OC)cc3)C(=O)C(=O)N2c2cc(C)on2)cc1OC (stereo not given),314,-5.2% (inactive),2.5% (inactive),87.7%,-84.6% (inactive),122%,0.762,0.679,-1.01,-5.26% (inactive),-0.434 (inactive),-0.000115 (inactive),0.00335 (inactive),-9.21% (inactive),-8.23% (inactive),-11.7% (inactive),–,–
Cc1ccc(NC(=O)CSC2=C(C#N)C(c3ccc4c(c3)OCO4)CC(=O)N2)cc1C (stereo not given),636,1.6% (inactive),-10.3% (inactive),122%,-11.7% (inactive),122%,0.402,0.339,-0.3,6.51% (inactive),-0.486 (inactive),-2.7e-05 (inactive),0.00695 (inactive),25.6% (inactive),-18.5% (inactive),-9.47% (inactive),0.00748 (inactive),inactive
c1ccc(-c2nnc(OCCN3CCOCC3)c3ccccc23)cc1,493,-3.3% (inactive),18.6% (inactive),114%,-85.3% (inactive),126%,0.666,0.289,1.89,-5.26% (inactive),-0.415 (inactive),-0.000176 (inactive),0.00622 (inactive),-11.2% (inactive),15.1% (inactive),20.9% (inactive),–,–
O=C(CCCN1C(=O)c2ccccc2C1=O)N1CCC(c2ccccc2)C1 (stereo not given),452,-8.4% (inactive),-32.2% (inactive),61.9%,-109% (inactive),123%,1.18,-1.65,0.457,-3.5% (inactive),-0.453 (inactive),-7.2e-05 (inactive),0.00674 (inactive),10.2% (inactive),10.8% (inactive),-11.3% (inactive),–,–
c1ccc2[nH]c(-c3cscn3)nc2c1,587,2.5% (inactive),-29.1% (inactive),99.7%,-51.2% (inactive),111%,-1.12,-0.0303,-0.292,1.38% (inactive),-0.491 (inactive),-6.5e-05 (inactive),0.00525 (inactive),45% (inactive),-40.2% (inactive),-133% (inactive),–,–
CC(C)OC(=O)C(C)(C)Oc1ccc(C(=O)c2ccc(Cl)cc2)cc1,484,-9% (inactive),28.8% (inactive),89.5%,-10.1% (inactive),97.2%,0.497,-1.12,0.95,-8.38% (inactive),-0.446 (inactive),1.6e-05 (inactive),0.00465 (inactive),-3.15% (inactive) and 23.4% (inactive),-6.93% (inactive),18.9% (inactive),–,–
COc1c2occc2c(OC)c2c(=O)cc(C)oc12,555,-5.1% (inactive),13.1% (inactive),103%,-78.7% (inactive),136%,-0.618,0.0772,-0.0412,21.2% (inactive),-0.445 (inactive),-4.4e-05 (inactive),0.00425 (inactive),-3.66% (inactive),14.8% (inactive),36% (inactive),–,–
